Assay results reported in PubChem BioAssay.
The source made the active and inactive calls. Unless noted, no rule for the calls is given here.

Key:
[1] = HepG2 liver cancer cell viability effects, profiling panel, resazurin fluorescence, 24 h, PK04 Diversity Set (AID 1172); details: higher = more signal
[2] = basal S. cerevisiae growth modulation, no modifier, primary screen, OD600, strain BY4716, 24 h, basal condition (AID 1173); details: OD600, 24 h, higher = more signal, called active from +8 up or from −8 down
[3] = MM1S myeloma cell viability, profiling panel, resazurin fluorescence, basal, 24 h, PK04 Diversity Set (AID 1174); details: higher = more signal, called active from +8 up or from −8 down;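 also: MM1S multiple myeloma cell line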
[4] = target: Dihydroorotate dehydrogenase (quinone), mitochondrial (Plasmodium falciparum (isolate 3D7)) (UniProt Q08210); assay: PfDHODH enzyme inhibitors, primary screen, biochemical, C-terminal His tag, absorbance 600 nm (AID 1175); details: DCIP absorbance 600 nm, higher = more signal, called active from +8 up or from −8 down;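 also: recombinant parasite enzyme with a five histidine tag at its C terminus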
Dihydroorotate dehydrogenase (quinone), mitochondrial (Plasmodium falciparum (isolate 3D7)), sequence (Q08210 whole entry, looked up): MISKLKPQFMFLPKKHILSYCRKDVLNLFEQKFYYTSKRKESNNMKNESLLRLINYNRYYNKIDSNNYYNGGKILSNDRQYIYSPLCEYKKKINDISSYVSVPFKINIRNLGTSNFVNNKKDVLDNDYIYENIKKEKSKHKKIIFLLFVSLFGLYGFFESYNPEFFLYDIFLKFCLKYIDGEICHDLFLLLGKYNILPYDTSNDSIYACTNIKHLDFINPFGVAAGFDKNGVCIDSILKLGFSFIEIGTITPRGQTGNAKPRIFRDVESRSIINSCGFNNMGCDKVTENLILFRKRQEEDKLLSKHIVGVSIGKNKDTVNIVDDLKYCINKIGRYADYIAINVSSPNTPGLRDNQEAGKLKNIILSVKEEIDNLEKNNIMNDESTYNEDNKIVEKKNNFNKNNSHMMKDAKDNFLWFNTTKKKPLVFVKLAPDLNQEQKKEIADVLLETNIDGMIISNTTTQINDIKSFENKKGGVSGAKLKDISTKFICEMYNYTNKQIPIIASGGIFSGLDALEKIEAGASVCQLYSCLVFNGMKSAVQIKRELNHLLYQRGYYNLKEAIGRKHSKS

[5] = P. aeruginosa biofilm formation inhibitors, primary screen, strain PAO1, LB-PBS medium, absorbance 600 nm (AID 1176); details: P. aeruginosa PAO1 growth/biofilm, A600, 12 h; higher = more signal
[6] = S. cerevisiae RM11-1a growth modifiers, primary screen, strain RM11-1a, OD600, basal, 24 h (AID 1177); details: OD600, 24 h, higher = more signal, called active from +8 up or from −8 down;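 also: cultures grown under basal conditions with no added stressor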
[7] = E. coli acrAB mutant growth effects, primary screen, E. coli filamentation inducers, strain DRC39, OD650, 24 h (AID 1178); details: higher = more signal, called active from +8 up or from −8 down;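 also: growth measured as culture turbidity by optical density at 650 nm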
[8] = E. coli acrAB mutant growth effects, primary screen, E. coli filamentation inducers, strain DRC39, OD650, 48 h (AID 1179);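 also: screen aims at cell division blockers that make cells filament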; details: E. coli DRC39 delta-acrAB growth, higher = more signal, called active from +8 up or from −8 down
[9] = RPMI8226 myeloma cell viability, profiling panel, resazurin fluorescence, basal, 24 h, PK04 Diversity Set (AID 1180); details: higher = more signal;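 also: RPMI8826 multiple myeloma cell line at 5000 cells per well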
[10] = target: E3 ubiquitin-protein ligase XIAP (Homo sapiens) (UniProt P98170); assay: XIAP binders, primary screen, biophysical, small-molecule microarray, fluorescence 635 nm (AID 1181); details: small-molecule microarray binding, higher = more signal;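 also: score merges 667 nm emission and signal to noise over triplicate slides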
E3 ubiquitin-protein ligase XIAP (Homo sapiens), sequence (P98170 whole entry, looked up): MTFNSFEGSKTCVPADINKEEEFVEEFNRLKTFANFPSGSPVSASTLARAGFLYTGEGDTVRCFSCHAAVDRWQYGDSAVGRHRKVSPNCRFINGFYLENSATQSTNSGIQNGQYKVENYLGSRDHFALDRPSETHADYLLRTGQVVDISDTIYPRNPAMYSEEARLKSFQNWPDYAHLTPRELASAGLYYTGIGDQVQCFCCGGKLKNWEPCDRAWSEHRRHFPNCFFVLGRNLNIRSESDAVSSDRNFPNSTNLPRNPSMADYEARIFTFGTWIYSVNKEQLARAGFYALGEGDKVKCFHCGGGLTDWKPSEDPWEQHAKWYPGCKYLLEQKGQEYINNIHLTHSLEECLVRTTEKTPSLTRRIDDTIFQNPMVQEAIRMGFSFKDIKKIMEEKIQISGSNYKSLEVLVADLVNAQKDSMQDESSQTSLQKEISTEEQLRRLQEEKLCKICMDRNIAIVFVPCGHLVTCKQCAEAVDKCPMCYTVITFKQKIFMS

[11] = tested on: XIP peptide (Xip251-270) binding; assay: small-molecule binders of XIP peptide, primary screen, biochemical, small-molecule microarray, fluorescence 635/667 nm, 0.1 µg/mL protein (AID 1182); details: fluorescent protein binding, 635 nm, higher = more signal, called active from +8 up or from −8 down
[12] = tested on: XIP peptide (Xip251-270); assay: small-molecule binders of XIP peptide, primary screen, biochemical, small-molecule microarray, fluorescence 635/667 nm, 0.5 µg/mL protein (AID 1183); details: small-molecule microarray binding, fluorescence 635 nm; higher = more signal
[13] = Plasmodium falciparum growth inhibition, primary screen, strain 3D7, DAPI fluorescence, 100 nL (AID 1184);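 also: parasites grown inside human red blood cells in medium with human serum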; details: P. falciparum 3D7 growth, 3 d, higher = more signal
[14] = target: Homeobox protein Hox-A13 (Mus musculus) (UniProt Q62424); assay: inhibitors of HoxA13-DNA binding, primary screen, biochemical, fluorescence polarization, labeled oligonucleotide (AID 1185); details: 15 min, higher = more signal, called active from +8 up or from −8 down
Homeobox protein Hox-A13 (Mus musculus), sequence (Q62424 whole entry, looked up): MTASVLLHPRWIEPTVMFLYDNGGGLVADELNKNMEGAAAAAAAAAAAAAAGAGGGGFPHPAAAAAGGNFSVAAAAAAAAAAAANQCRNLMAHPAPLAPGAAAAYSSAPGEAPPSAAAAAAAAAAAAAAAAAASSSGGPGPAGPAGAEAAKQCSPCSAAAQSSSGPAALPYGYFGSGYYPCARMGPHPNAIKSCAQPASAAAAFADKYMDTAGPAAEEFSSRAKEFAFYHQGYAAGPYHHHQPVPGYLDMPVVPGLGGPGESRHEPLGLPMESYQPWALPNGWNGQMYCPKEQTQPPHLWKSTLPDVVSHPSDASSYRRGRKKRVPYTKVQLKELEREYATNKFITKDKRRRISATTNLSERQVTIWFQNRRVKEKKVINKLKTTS

[15] = inhibitors of hydroxyurea-induced Chk1 phosphorylation, primary screen, imaging, HeLa, phospho-Chk1 antibody, percent positive cells (AID 1186); details: hydroxyurea-induced phospho-Chk1 immunofluorescence imaging, higher = more signal
[16] = inhibitors of hydroxyurea-induced Chk1 phosphorylation, primary screen, imaging, HeLa, phospho-Chk1 nuclear intensity (AID 1187); details: hydroxyurea-induced phospho-Chk1 immunofluorescence imaging, higher = more signal

SMILES | z-score [1] | z-score [2] | z-score [3] | composite z-score [4] | z-score [5] | z-score [6] | z-score [7] | z-score [8] | z-score [9] | composite z-score [10] | composite z-score [11] | composite z-score [12] | z-score [13] | z-score [14] | z-score [15] | z-score [16]
CCCCC(O)C1C=CC2C(=O)N(c3ccccc3)C(=O)C2N1Nc1ccc(C(C)C)cc1 (stereo not given) | -0.741 | -0.443 (inactive) | -1.1 (inactive) | 0.119 (inactive) | 1.14 (inactive) | 0.477 (inactive) | -0.622 (inactive) | 0.0644 (inactive) | -0.471 | 0.199 | -0.0775 (inactive) | 0.706 | -0.243 | -2.48 (inactive) | -0.638 (inactive) | -1.2 (inactive)
COCCOC(=O)N1C(=O)[C@@]2(c3cc(C#CC4=CCCCC4)ccc31)[C@H](c1ccc(OCCO)cc1)N1[C@H](c3ccccc3)[C@H](c3ccccc3)OC(=O)[C@H]1[C@@H]2C(=O)N1CCN(c2ncccn2)CC1 | 0.205 | 1.7 (inactive) | 0.0789 (inactive) | -1.42 (inactive) | 2.28 (inactive) | 1.78 (inactive) | -0.294 (inactive) | 0.0375 (inactive) | 0.621 | 0.0219 | 0.975 (inactive) | 0.278 | -2.19 | 2.06 (inactive) | 0.313 (inactive) | 0.448 (inactive)
COCCOC(=O)N1C(=O)[C@@]2(c3cc(C#CC4(O)CCCCCC4)ccc31)[C@H](c1ccc(O)cc1)N1[C@H](c3ccccc3)[C@H](c3ccccc3)OC(=O)[C@H]1[C@@H]2C(=O)NC[C@H](O)c1ccccc1 | 0.267 | 0.31 (inactive) | -1.45 (inactive) | 0.658 (inactive) | 1.29 (inactive) | 0.657 (inactive) | 0.157 (inactive) | -0.105 (inactive) | -1.62 | 0.367 | 1.71 (inactive) | 0.681 | -0.0194 | -2.78 (inactive) | -0.145 (inactive) | -0.154 (inactive)
C=C(C)[C@@H]1CC=C(C(O)C2C=CC3C(=O)N(c4ccccc4)C(=O)C3N2Nc2ccccc2F)CC1 (stereo not given in full) | -0.91 | 0.966 (inactive) | -0.773 (inactive) | 1.63 (inactive) | 1.51 (inactive) | 2.01 (inactive) | -0.96 (inactive) | -0.829 (inactive) | -1.09 | 0.0806 | 0.301 (inactive) | 0.656 | -0.282 | -1.52 (inactive) | 0.749 (inactive) | 0.372 (inactive)
O=C1OCC=C[C@H]2OC34C=CCN(Cn5nnc6ccccc65)C(=O)[C@H]3N(CCCO)C(=O)[C@@H]4[C@@H]12 (stereo not given in full) | -0.281 | -0.68 (inactive) | -0.319 (inactive) | -2.85 (inactive) | -0.0684 (inactive) | -0.0325 (inactive) | -1.4 (inactive) | -1.1 (inactive) | -0.509 | -0.105 | 0.206 (inactive) | 0.155 | -1.88 | -1.9 (inactive) | -0.242 (inactive) | -0.228 (inactive)
CN(C)C(=O)[C@@]1(CCS(=O)(=O)c2ccccc2)N=C(c2ccc(OCCCO)cc2)O[C@H]1c1ccccc1 | 0.29 | 0.26 (inactive) | -0.236 (inactive) | -0.431 (inactive) | -0.372 (inactive) | -0.0905 (inactive) | -1.47 (inactive) | -0.732 (inactive) | -0.22 | -0.0866 | 0.77 (inactive) | 0.704 | -1.48 | -6.87 (inactive) | -0.13 (inactive) | -0.0208 (inactive)
O=C1O[C@H](c2ccccc2)[C@H](c2ccccc2)N2[C@H]1[C@@H](C(=O)NC[C@H](O)c1ccccc1)[C@]1(C(=O)Nc3ccc(C#CCCO)cc31)[C@H]2c1ccc(OCCO)cc1 | -0.468 | 1.62 (inactive) | -0.0793 (inactive) | -1.33 (inactive) | 2.31 (inactive) | 3.46 (inactive) | 0.541 (inactive) | 0.721 (inactive) | -0.821 | 0.283 | 1.14 (inactive) | 0.829 | -0.685 | -3.46 (inactive) | -0.434 (inactive) | -0.821 (inactive)
CC[C@H]1C2=C3C(CC[C@H]4C(OCc5ccc(F)cc5C(F)(F)F)OC[C@](C)([C@@H]34)N(C(=O)OC(C)(C)C)C2)C(COC)C1COC (stereo not given in full) | -0.983 | 0.9 (inactive) | -1.31 (inactive) | -0.0058 (inactive) | -0.126 (inactive) | 0.628 (inactive) | -0.543 (inactive) | 0.0886 (inactive) | -0.932 | -0.0838 | 0.716 (inactive) | -0.379 | 0.133 | -1.11 (inactive) | 0.645 (inactive) | 0.217 (inactive)
C=CCC(OC(C)=O)[C@@H]1[C@@H](N(Cc2ccc(-c3cccc(C(F)(F)F)c3)o2)C(=O)c2ccc(C)cc2)c2cc(OCCCO)ccc2N1C(=O)c1ccc2ccccc2c1 (stereo not given in full) | 0.472 | 0.656 (inactive) | 0.845 (inactive) | -0.689 (inactive) | -0.124 (inactive) | 0.544 (inactive) | -0.0973 (inactive) | 0.759 (inactive) | 1.37 | -0.0878 | 0.579 (inactive) | 0.0901 | -2.6 | -0.683 (inactive) | -0.793 (inactive) | -0.595 (inactive)
COc1ccccc1CN1C(=O)c2ccccc2[C@@]2(Cc3ccccc3N(CC(F)(F)F)C2=O)[C@@H]1c1ccc(CO)cc1 | -0.108 | 0.981 (inactive) | -0.987 (inactive) | -11.7 (active) | 0.723 (inactive) | 0.36 (inactive) | 0.224 (inactive) | 0.499 (inactive) | -0.624 | 0.0819 | 0.182 (inactive) | 0.555 | -0.384 | -0.814 (inactive) | 0.149 (inactive) | 0.312 (inactive)
